High-throughput results deposited in PubChem BioAssay by National Center for Advancing Translational Sciences (NCATS).
Hits are enriched below; roughly 0.87% of the tested compounds scored in any of these assays.
BLM inh: inhibitors of human Bloom syndrome helicase BLM; Potency, µM (highest dose often 56.1 µM), most hits filed as inhibitors; P54132; 350,000 compounds, 0.2% hits; recombinant BLM DNA unwinding, fluorescence dequenching; also: nearly all actives have a fitted effect of over 35% in size
Target sequence (P54132 whole entry, looked up): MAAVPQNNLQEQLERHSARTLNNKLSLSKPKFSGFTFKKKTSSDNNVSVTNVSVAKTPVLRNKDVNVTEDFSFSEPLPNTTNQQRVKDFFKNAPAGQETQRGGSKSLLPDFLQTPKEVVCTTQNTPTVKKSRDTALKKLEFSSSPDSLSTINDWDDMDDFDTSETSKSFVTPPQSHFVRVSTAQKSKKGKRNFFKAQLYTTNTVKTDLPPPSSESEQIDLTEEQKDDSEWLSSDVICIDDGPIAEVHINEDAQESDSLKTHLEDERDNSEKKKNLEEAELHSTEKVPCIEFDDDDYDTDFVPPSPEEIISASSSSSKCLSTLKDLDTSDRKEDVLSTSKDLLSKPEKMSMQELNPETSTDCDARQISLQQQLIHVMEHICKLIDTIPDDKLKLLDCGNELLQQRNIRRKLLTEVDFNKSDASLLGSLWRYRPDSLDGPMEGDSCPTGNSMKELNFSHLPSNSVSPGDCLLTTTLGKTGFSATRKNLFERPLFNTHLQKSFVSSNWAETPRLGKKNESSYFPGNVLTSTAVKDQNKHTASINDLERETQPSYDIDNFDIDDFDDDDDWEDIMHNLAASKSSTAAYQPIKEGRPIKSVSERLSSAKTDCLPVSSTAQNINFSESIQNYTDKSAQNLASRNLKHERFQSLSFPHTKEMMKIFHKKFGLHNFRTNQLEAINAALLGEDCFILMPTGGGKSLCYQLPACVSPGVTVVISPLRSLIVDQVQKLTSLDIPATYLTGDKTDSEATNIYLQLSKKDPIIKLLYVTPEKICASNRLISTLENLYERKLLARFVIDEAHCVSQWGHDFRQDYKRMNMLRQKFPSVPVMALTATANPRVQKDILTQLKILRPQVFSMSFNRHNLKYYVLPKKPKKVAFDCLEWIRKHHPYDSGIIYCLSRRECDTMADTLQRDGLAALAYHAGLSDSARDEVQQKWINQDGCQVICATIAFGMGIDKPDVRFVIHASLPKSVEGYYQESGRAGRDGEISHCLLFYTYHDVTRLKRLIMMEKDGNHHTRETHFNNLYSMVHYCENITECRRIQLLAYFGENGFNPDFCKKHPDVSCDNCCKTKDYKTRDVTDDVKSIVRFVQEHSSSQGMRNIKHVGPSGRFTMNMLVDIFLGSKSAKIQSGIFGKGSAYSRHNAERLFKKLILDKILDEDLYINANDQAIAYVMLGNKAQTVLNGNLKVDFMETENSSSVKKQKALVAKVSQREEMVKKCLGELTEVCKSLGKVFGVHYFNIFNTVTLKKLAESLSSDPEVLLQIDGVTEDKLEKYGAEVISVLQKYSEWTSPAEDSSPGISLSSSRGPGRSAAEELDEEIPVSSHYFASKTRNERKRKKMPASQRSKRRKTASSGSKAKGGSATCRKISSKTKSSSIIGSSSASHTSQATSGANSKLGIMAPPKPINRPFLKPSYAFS
TDP1 inh: blocks human tyrosyl-DNA phosphodiesterase 1 | 350,000 compounds, 0.28% hits | Potency, µM (top dose mostly 130 µM), most hits filed as inhibitors | recombinant TDP1, AlphaScreen DNA substrate cleavage | AID 485290 | Q9NUW8; also: nearly all actives have a fitted effect of over 40% in size
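Recombinant E. coli-expressed Tdp1 (1 nM) preincubated with compound 15 min at RT, then 5'-biotin/3'-phosphotyrosine-FITC DNA substrate (15 nM) added for 5 min. AlphaScreen beads (10 ug/ml) added, 10 min RT; tyrosine-FITC cleavage read as signal loss.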
GCN5L2 inh: blocks human GCN5L2 histone acetyltransferase; AID 504327; Potency, µM (series often up to 58.9 µM), most hits filed as inhibitors; Q92830; 390,000 compounds, 0.21% hits; GCN5L2 HAT assay, ThioGlo1 CoA-SH fluorescence
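Preincubate 20nM GCN5L2 with compound 15 min, RT → add 50uM ThioGlo1 + 75uM H3(1-25) + 70uM acetyl-CoA → read fluorescence 0 and 20 min. Primary qHTS; fluorescent artifacts likely.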
RECQ1 inh: blocks DNA unwinding by human RECQ1; RECQ1 DNA unwinding, red fluorescence kinetic read; AID 2549; P46063; Potency, µM (doses to about 57.3 µM), actives largely listed as inhibitors; 240,000 compounds, 0.54% hits; also: nearly all actives have a fitted effect of over 30% in size
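50 nM RECQ1T1 preincubated 15 min with compound in Tris pH 8.0 buffer with MgCl2, DTT, Tween-20 and 2.5 ug/ml poly(dI-dC); started with 200 nM TAMRA/BHQ-2 forked duplex and 2 mM ATP. Unwinding read as fluorescence (525/598 nm), two reads 2 h apart.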
APE1 inh: blocks human APE1 abasic DNA cleavage | 350,000 compounds, 0.35% hits | AID 2517 | P27695 | recombinant APE1, TAMRA/BHQ-2 abasic DNA cleavage fluorescence | Potency, µM (top dose mostly 65.8 µM), hits mostly inhibitors; also: nearly all actives have a fitted effect of over 55% in size
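0.75 nM APE1 + cpd, 15 min RT; start w/ 50 nM TAMRA/BHQ-2 THF-abasic dsDNA; kinetic fluor 525/598 nm ×3 reads @60 s; Δ(read3−read1); normalized to DMSO and NSC13755 control wells.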
A number is an active result; i = inactive; ? = inconclusive; nt = no result given; ! = not confirmed by another sample; [ ] = dose if it differs, or a comment. Calls follow the shape of the dose curve; as a rule, active = well fitted curve in the direction sought with a large enough effect; inconclusive = small, poorly fitted or top-dose-only effect, or another doubt; inactive = no such curve, though single readings can be large; an effect the other way counts as inactive or inconclusive.

SMILES	BLM inh	TDP1 inh	GCN5L2 inh	RECQ1 inh	APE1 inh
O=[N+]([O-])c1ccc(N2N=C(c3ccco3)CC2c2ccccc2)cc1 (configuration not stated)	i	i	2µM	i	i
Cc1ccc(CNC(=O)c2ccc(-n3cccc3)cc2)cc1	?	13µM	?	?	?
CC(C)=CCC/C(C)=C/COc1ccc2ccc(=O)oc2c1	i	i	i	i	i
O=C(CCCN1C(=O)/C(=C\c2ccco2)SC1=S)Nc1ccc(O)cc1C(=O)O	i	i	10µM	nt	?
c1ccc(-c2nnnn2-c2ccccc2)cc1	i	nt	i	nt	i
Cc1cc(C)n(-c2nc3ccccc3s2)n1	i	i	i	i	i
O=C1CN(S(=O)(=O)c2ccc3c(c2)OCCO3)CCN1S(=O)(=O)c1c(F)cccc1F	nt	i	nt	nt	nt
NS(=O)(=O)c1ccc(N/N=C2/CCCCC2C2CCCCC2)c([N+](=O)[O-])c1 (configuration not stated)	i	i	i	2µM	i
CCCC1(C)C(C#N)(C#N)C1(C#N)C#N	nt	nt	i	nt	nt
C[C@H]1C(=O)N(S(=O)(=O)c2ccc([N+](=O)[O-])cc2)[C@H]1c1ccc(F)cc1	i	i	nt	i	i
COc1ccc(CN(Cc2ccccc2)C(=O)c2ccccc2)cc1COc1ccc(NC(C)=O)cc1	nt	i	nt	nt	nt
CO/N=C(/C(=O)NC1C(=O)N2C(C(=O)O)=C(COC(N)=O)CSC12)c1ccco1 (configuration not stated)	i	22.4µM	i	i	?
CN1CCN(C(c2ccccc2)c2sc3nc(-c4ccco4)nn3c2O)CC1 (configuration not stated)	i	i	i	nt	nt
CCCCN(C)CCNC(=O)c1cc(-c2ccc(Cl)s2)nc2ccccc12	i	i	i	nt	nt
COC(=O)CSC1=C(C#N)C(=O)NC(c2ccccc2)S1 (configuration not stated)	i	i	35µM	i	i
Cc1ccc(C)c(S(=O)(=O)N(C)Cc2cccs2)c1	nt	79µM	i	nt	i
CC1CCN(c2c([N+](=O)[O-])c(=O)n(-c3ccccc3)c3ccccc23)CC1	i	i	1.4µM	i	i
N#Cc1c(-c2ccc3ccccc3c2)no[n+]1[O-]	nt	nt	nt	nt	i
Cc1ccc(CC(=O)CCc2ccccc2)cc1	nt	79µM	i	nt	i
CC(C(=O)Nc1ccc(C(=O)O)c(O)c1)N1C(=O)/C(=C\c2ccco2)SC1=S (configuration not stated)	i	nt	?	nt	21µM
O=C(CCN1C(=O)S/C(=C\c2ccc(Cl)cc2)C1=O)Nc1ccc(C(=O)O)cc1	i	28.2µM	?	nt	?
S=c1[nH]nc(-c2cccnc2)n1/N=C/C=C/c1ccco1	20µM	40µM	?	?	i
COc1ccc(-c2nn(-c3ccccc3)cc2/C=N/NC(=O)c2ccc3c(c2)OCO3)cc1	i	i	i	i	i
O=C(COC(=O)/C=C/c1ccco1)NCCc1ccccc1	i	28.2µM	i	i	?
Cc1cc(N2CCN(c3ccc(F)cc3)CC2)nc2cc(O)ccc12	i	i	i	i	i
SMILES	BLM inh	TDP1 inh	GCN5L2 inh	RECQ1 inh	APE1 inh
CC(C)=CCC/C(C)=C/COc1c2occc2cc2ccc(=O)oc12	i	20µM!	i	i	?
Cc1ccc(S(=O)(=O)OCC2CN3C(CCC(C)C3c3ccc(Br)cc3)C(=O)O2)cc1 (configuration not stated)	i[12.4 µM]	i[21 µM]	nt	i[11.5 µM]	i[12.4 µM]
CCn1c(C)nc2cc(C(=O)NN=Cc3ccc([N+](=O)[O-])cc3)ccc21	nt	45µM	i	nt	i
COC(=O)CNC(=O)C1(CC(C)C)C=CCN1C(C)=O (configuration not stated)	i	i	nt	i	i
CC(C)N1C(=O)S/C(=C\c2ccc(-c3ccc(Cl)c(C(=O)O)c3)o2)C1=O	i	25.1µM	i	nt	i
C=CCn1c(NC(=O)c2ccccc2Cl)c(C#N)c2nc3ccccc3nc21	1µM	i	i	?	i
CN=Cc1nc(-c2ccccc2)oc1O	i	i	i	i	i
Cc1ncsc1CCOC(=O)c1ccc(N2CCOCC2)c([N+](=O)[O-])c1	i	i	i	i	i
CO/N=C(/C(=O)N[C@@H]1C(=O)N2C(C(=O)O)=C(CSC(=O)c3ccco3)CSC12)c1csc(N)n1 (some centres not stated)	i	nt	i	nt	nt
Cc1cccc(C)c1NC(=O)CN1C(=O)S/C(=C\c2cccn2-c2cccc(C(=O)O)c2)C1=O	i	nt	i	i	i
CC(C)(C)n1ncc2c(=O)n(Cc3ccc(Cl)c(C(F)(F)F)c3)cnc21	nt	nt	nt	nt	i
C=C1Cc2c(Cl)cc3[nH]c4c5c3c2[C@@]2(O)[C@@H]1C[C@@H]2C(C)(C)O[C@H]5[C@@H]1CC[C@@]2(O)[C@@]35O[C@@H]3[C@@H](O)[C@@H](C(=O)O)O[C@H]5CC[C@]2(C)[C@@]41C	nt	i	i	i	?
C[C@H](NC(=O)CNC(=O)[C@@H](NC(=O)[C@H](Cc1ccccc1)NC(=O)CNC(=O)CNC(=O)[C@@H](N)Cc1ccccc1)[C@@H](C)O)C(=O)N[C@@H](CCCN=C(N)N)C(=O)N[C@@H](CCCCN)C(=O)N[C@@H](CO)C(=O)N[C@@H](C)C(=O)N[C@@H](CCCN=C(N)N)C(=O)N[C@H](CN)CCCCN	nt	i	i	i	i
Cc1cc(NC(=O)CSCc2ccc([N+](=O)[O-])cc2)no1	i	i	i	i	i
COC(=O)\C(C(C)=O)=C(/C=C/C=C/N(C)C)N(C)C	i	22µM	i	i	?
COc1cc(OC)c(OC)cc1/C=N/Nc1ncnc2c1[nH]c1ccccc12	22µM	i	i	i	i
Cc1cc(O)c(-c2cc(O)c(C)cc2O)cc1O	i	i	16µM	i	i
CSc1nc(N2CCN(CCO)CC2)c2sc3nc(-c4ccco4)c4c(c3c2n1)CCC4	13µM	i	i	i	i
O=C(O)/C(=C\c1ccco1)NC(=O)c1ccco1	i	nt	i	nt	i
O=C(O)c1cccc(NC(=O)c2cn(-c3ccccc3)nc2-c2ccc([N+](=O)[O-])cc2)c1	i	i	i	nt	i
O=C(CCN1C(=O)/C(=C\C=C\c2ccccc2)SC1=S)Nc1ccc(C(=O)O)cc1	?	14.1µM	?	nt	13.4µM
O=C(O)c1ccc2ncsc2c1	i	45µM	i	i	i
Cc1ccc(CNC(=O)Cc2ccc(-n3cccc3)cc2)cc1	i	i	i	i	i
Nc1nc(=S)c2ncn([C@@H]3O[C@H](CO)[C@@H](O)[C@H]3O)c2[nH]1	nt	nt	i	nt	i
Oc1ccc(/C=C/c2ccccc2)c2cccnc12	nt	i	nt	nt	nt
SMILES	BLM inh	TDP1 inh	GCN5L2 inh	RECQ1 inh	APE1 inh
COc1ccc(OC)c(NC(=O)c2oc(=O)c3ccccc3c2-c2ccccc2)c1	i	i	i	nt	nt
O=C(N[C@H]1C/C=C\C[C@@H](CC(=O)N(CCO)Cc2ccccc2)C(=O)N2CCC[C@@H]2COC1=O)OCC1c2ccccc2-c2ccccc21	nt	i	i	nt	11µM
N#Cc1ccccc1CSc1nnc(-c2ccccc2)o1	i	i	i	nt	nt
Cc1ccccc1N1C(S)=C(C#N)C(=O)NC1c1ccco1 (configuration not stated)	i	i	i	25µM	i
O=C(Nc1cc(S(=O)(=O)N2CCOCC2)ccc1Cl)c1ccc(=O)[nH]c1	nt	i	i	nt	i
CCc1ccc(Nc2nnc(SCC(=O)NC(=O)CN3CCCC3=O)s2)cc1	nt	17.8µM	i	nt	13.4µM
O=C(Nc1cccc(S(=O)(=O)Nc2ccccc2F)c1)c1ccco1	nt	i	i	nt	i
